PubChem BioAssay (Tox21)
Inconclusive results are not listed. Activity calls are given as the source filed them. Unless noted, calls come from the whole dose curve; as a rule, active = well fitted curve in the direction sought with a large enough effect in the repeat runs; inconclusive = weak or mixed curves; inactive = no such curve, though single readings can be large; an effect the other way counts as inactive or inconclusive. Where a SMILES comes first, the peptide text is derived from it.

Legend:
[1] = molecular target: Retinoic acid receptor RXR-alpha (Homo sapiens) (UniProt P19793); assay: qHTS assay to identify small molecule agonists of the RXR signaling pathway (AID 1159527; calls by dose curve; note: nearly all actives have a fitted effect of over 35% in size; note: potency is the fitted concentration of half-maximal effect)
How it was run: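 Compounds in DMSO were added to RXR-alpha-UAS-bla HEK 293T cells kept in 2% charcoal-stripped serum, and incubated 16 hr at 37 C with 5% CO2. Reporter signal came from a 2 hr B/G FRET substrate step.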

[2] = qHTS assay to identify small molecule antagonists of the retinoid acid receptor (RAR) signaling pathway - cell viability counter screen (AID 1159551); note: nearly all actives have a fitted effect of over 35% in size
How it was run: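 Luminescent ATP quantitation (CellTiter-Glo) gave cell viability in C3RL4 cells exposed to test chemicals for 6 h at 37 C alongside 1 uM final retinol.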

[3] = qHTS assay to identify small molecule antagonists of the retinoic acid receptor (RAR) signaling pathway (AID 1159552; note: nearly all actives have a fitted effect of over 50% in size)
How it was run: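 Antagonism of retinol-induced RARE reporter activity was measured in C3RL4 cells. Exposure to compounds and 1 uM final retinol lasted 6 hr at 37 C, with luminescence as endpoint.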

[4] = qHTS assay to identify small molecule agonists of the retinoic acid receptor (RAR) signaling pathway (AID 1159553)
How it was run: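 Luminescence from a RARE-driven luciferase reporter in C3RL4 cells served as the read-out, measured after 30 min with detection reagent at room temperature. Compounds in DMSO were applied for 6 hr at 37 C following overnight seeding.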

[5] = molecular target: Luciferin 4-monooxygenase (Photinus pyralis) (UniProt P08659); assay: qHTS assay to identify small molecule inhibitors of firefly luciferase (AID 1224835); note: series mostly up to about 120 µM; nearly all actives have a fitted effect of over 25% in size
How it was run: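 Inhibition of purified Photinus luciferase is measured by luminescence. Substrate levels (D-luciferin, ATP) sit at their KM values. Each compound is tested in a concentration series.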

[6] = qHTS assay to identify small molecule agonists of the constitutive androstane receptor (CAR) signaling pathway - cell viability counter screen (AID 1224836); note: series mostly up to about 92 µM; nearly all actives have a fitted effect of over 45% in size
How it was run: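 Double-stable HepG2 hepatoma cells (hCAR plus CYP2B6-2.2kb) are treated for 23 h at 37 C with test compounds in 15-point concentration series. PK11195 at 0.75 uM final is co-added. Cell viability is quantified by CellTiter-Fluor.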

[7] = qHTS assay to identify small molecule antagonists of the constitutive androstane receptor (CAR) signaling pathway - cell viability counter screen (AID 1224837); note: series mostly up to about 92 µM; nearly all actives have a fitted effect of over 45% in size
How it was run: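 HepG2-CYP2B6-hCAR cells, 2500/well, 4 hr pre-incubation; compound titration, 15 conc.; CITCO 50 nM final; 23 hr, 37 C/5% CO2; CellTiter-Fluor, fluorescence intensity.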

[8] = molecular target: Nuclear receptor subfamily 1 group I member 3 (Homo sapiens) (UniProt Q14994); assay: qHTS assay to identify small molecule antagonists of the constitutive androstane receptor (CAR) signaling pathway (AID 1224838);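 note: HepG2 cells stably expressing hCAR with CYP2B6 luciferase reporter stimulated by CITCO; nearly all actives have a fitted effect of over 40% in size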
How it was run: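 HepG2-CYP2B6-hCAR cells; 4 h pre-incubation; cpd (15 conc) + CITCO 50 nM final; 24 h, 37 C/5% CO2; ONE-Glo, luminescence.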

[9] = molecular target: Nuclear receptor subfamily 1 group I member 3 (Homo sapiens) (UniProt Q14994); assay: qHTS assay to identify small molecule agonists of the constitutive androstane receptor (CAR) signaling pathway (AID 1224839);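 note: HepG2 cells stably carrying human CAR and a CYP2B6 luciferase reporter; series mostly up to about 92 µM; nearly all actives have a fitted effect of over 15% in size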
How it was run: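 Readout: firefly luciferase luminescence via ONE-Glo. System: HepG2 double-stable for hCAR and CYP2B6-2.2kb. Conditions: 15-point compound titration, PK11195 at 0.75 uM final, 24 h incubation.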

[10] = qHTS assay to identify small molecule antagonists of the estrogen related receptor signaling pathway with the pleiotropic PPARgamma coactivator (PGC) from Tox21 10K library - cell viability counter screen (AID 1224840; active = well fitted cell-killing curve with a large enough effect in the repeat runs, not every such curve was filed as active; note: nearly all actives have a fitted effect of over 40% in size)
How it was run: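 PGC/ERR cells, 2,000/well; 6 h pre-incubation 37 C/5% CO2; cpd in DMSO via pin tool; 17.5 h 37 C; CellTiter-Fluor, 30 min; fluorescence.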

[11] = qHTS assay to identify small molecule agonists of the estrogen related receptor signaling pathway with the pleiotropic PPARgamma coactivator (PGC) from Tox21 10K library (AID 1224842); note: nearly all actives have a fitted effect of over 15% in size
How it was run: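 Luminescence from One-Glo (30 min, room temperature) measured after PGC/ERR cells had 18 h at 37 C with pinned compound (23 nL in DMSO). Cells had been seeded at 2,000 per well and pre-incubated 6 h.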

[12] = qHTS assay to identify small molecule agonists of the hypoxia (HIF-1) signaling pathway - cell viability counter screen (AID 1224844; calls by dose curve; note: nearly all actives have a fitted effect of over 50% in size)
How it was run: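 ME-180 HRE-bla cells, 2,000/well, 0.5% dialyzed FBS; 5 hr settle, 17 hr compound at 37C/5% CO2; CCF4-AM reporter read first, then CellTiter-Glo luminescence after 30 min RT.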

[13] = qHTS assay to identify small molecule agonists of the hypoxia (HIF-1) signaling pathway (AID 1224846; active = well fitted activation curve with a large enough effect in the signal ratio in the repeat runs, not every such curve was filed as active; the % refers to the signal ratio)
How it was run: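 Cell line: CellSensor HRE-bla ME-180; 2,000 cells/well; 0.5% dialyzed FBS; 5 h preincubation; DMSO compound pin transfer; 17 h, 37C, 5% CO2; CCF4-AM added; bla FRET signal scored for activation.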

[14] = qHTS assay to identify small molecule antagonists of the estrogen related receptor (ERR) signaling pathway from Tox21 library - cell viability counter screen (AID 1224834); note: nearly all actives have a fitted effect of over 30% in size
How it was run: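 Fluorescence from CellTiter-Fluor gives the viability read-out, taken 30 min after reagent addition. Before that, ERR cells seeded 6 h earlier were incubated with compounds for 17.5 h at 37 C.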

[15] = molecular target: Thyrotropin receptor (Homo sapiens) (UniProt P16473); assay: qHTS assay to identify small molecule agonists of the thyroid stimulating hormone receptor (TSHR) signaling pathway (AID 1224843; calls by dose curve; note: nearly all actives have a fitted effect of over 45% in size)
How it was run: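 Screening of the Tox21 10K collection used HEK293 cells engineered with TSHR at 800 cells per well. After a 30-min room-temperature compound exposure, HTRF cAMP reagents were added and fluorescence recorded 1 h later.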

[16] = qHTS assay to identify small molecule agonists of H2AX - cell viability counter screen (AID 1224847; calls by dose curve;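 note: wild-type CHO-K1 cells; top concentration of the series differs between compounds; nearly all actives have a fitted effect of over 30% in size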)
How it was run: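 For this counter screen, overnight-attached CHO-K1 cells received test compounds (15 concentrations, 0.76% DMSO final); 3 hr later at 37C, CellTiter-Glo reagent was added and luminescence recorded after 30 min at room temperature.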

[17] = qHTS assay to identify small molecule agonists of H2AX (AID 1224845; active = well fitted activation curve with a large enough effect in the signal ratio in the repeat runs, not every such curve was filed as active; the % refers to the signal ratio)
How it was run: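 Phospho-H2AX Ser139 measured by HTRF (ex 320 nm; em 665 and 620 nm) after 24 hr antibody incubation. Compounds, 15 concentrations, 0.76% DMSO, were applied to CHO-K1 cells for 3hr at 37C before lysis.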

[18] = qHTS assay to identify small molecule antagonists of the estrogen related receptor signaling pathway with the pleiotropic PPARgamma coactivator (PGC) from Tox21 10K library (AID 1224841; call rule not given here; note: series mostly up to about 92 µM; actives are mostly falling curves and most rising ones were filed inactive; nearly all actives have a fitted effect of over 50% in size)
How it was run: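 PGC/ERR cell line, 2,000 cells/well; 6 h pre-incubation 37 C/5% CO2; compounds (DMSO) pinned in; 18 h, 37 C; One-Glo, 30 min RT; luminescence.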

[19] = qHTS assay to identify small molecule antagonists of the estrogen related receptor (ERR) signaling pathway from Tox21 library (AID 1224848); note: nearly all actives have a fitted effect of over 50% in size
How it was run: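 Antagonist-mode screen of the Tox21 10K library in an NTP-provided ERR reporter cell line; 18 h compound exposure at 37 C, luminescence measured with ONE-Glo.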
% is set by controls: 0 for no effect and ±100 for the full control effect.

Sequence of Retinoic acid receptor RXR-alpha (Homo sapiens) (P19793 whole entry, looked up): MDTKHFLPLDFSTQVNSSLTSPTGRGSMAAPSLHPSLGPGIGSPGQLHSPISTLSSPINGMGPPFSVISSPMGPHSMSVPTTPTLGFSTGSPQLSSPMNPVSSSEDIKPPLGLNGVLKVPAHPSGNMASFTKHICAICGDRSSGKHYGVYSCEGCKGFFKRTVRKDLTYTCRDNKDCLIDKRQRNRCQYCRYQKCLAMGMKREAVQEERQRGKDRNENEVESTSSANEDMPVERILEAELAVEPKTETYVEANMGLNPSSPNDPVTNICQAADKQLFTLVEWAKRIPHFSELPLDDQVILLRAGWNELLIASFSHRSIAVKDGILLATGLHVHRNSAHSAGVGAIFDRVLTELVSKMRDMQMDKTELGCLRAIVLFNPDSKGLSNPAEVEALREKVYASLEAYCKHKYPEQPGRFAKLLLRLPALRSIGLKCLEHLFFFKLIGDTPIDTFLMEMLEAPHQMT
Sequence of Nuclear receptor subfamily 1 group I member 3 (Homo sapiens) (Q14994 whole entry, looked up): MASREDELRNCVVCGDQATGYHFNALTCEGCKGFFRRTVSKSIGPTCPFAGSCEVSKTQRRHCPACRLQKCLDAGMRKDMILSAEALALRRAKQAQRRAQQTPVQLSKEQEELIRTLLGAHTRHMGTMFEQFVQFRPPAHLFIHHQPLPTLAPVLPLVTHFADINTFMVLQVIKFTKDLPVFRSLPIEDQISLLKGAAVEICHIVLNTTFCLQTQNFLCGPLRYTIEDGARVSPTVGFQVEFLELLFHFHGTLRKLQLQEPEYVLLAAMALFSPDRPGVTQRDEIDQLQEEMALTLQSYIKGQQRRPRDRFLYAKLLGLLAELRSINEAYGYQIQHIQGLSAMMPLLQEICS
Sequence of Thyrotropin receptor (Homo sapiens) (P16473 whole entry, looked up): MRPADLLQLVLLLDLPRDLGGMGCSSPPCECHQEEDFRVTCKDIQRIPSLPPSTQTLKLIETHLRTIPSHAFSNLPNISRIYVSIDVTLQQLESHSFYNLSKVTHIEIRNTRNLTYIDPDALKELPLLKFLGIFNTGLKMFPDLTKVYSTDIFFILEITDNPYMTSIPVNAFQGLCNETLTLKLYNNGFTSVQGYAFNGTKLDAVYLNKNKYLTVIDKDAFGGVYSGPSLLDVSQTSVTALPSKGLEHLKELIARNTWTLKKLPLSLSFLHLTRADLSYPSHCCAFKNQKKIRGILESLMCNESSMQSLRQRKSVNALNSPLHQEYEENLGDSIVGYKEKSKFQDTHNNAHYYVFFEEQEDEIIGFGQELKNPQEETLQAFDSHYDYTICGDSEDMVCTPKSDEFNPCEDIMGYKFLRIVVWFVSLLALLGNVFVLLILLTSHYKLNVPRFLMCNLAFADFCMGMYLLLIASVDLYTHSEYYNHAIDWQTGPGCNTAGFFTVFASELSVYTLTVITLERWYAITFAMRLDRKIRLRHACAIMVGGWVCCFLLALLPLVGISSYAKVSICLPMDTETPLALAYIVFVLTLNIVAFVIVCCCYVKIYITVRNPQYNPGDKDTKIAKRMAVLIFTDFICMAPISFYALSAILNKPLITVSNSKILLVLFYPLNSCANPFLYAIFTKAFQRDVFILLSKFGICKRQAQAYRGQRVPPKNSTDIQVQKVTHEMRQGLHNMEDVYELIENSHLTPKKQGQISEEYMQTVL
Sequence of Luciferin 4-monooxygenase (Photinus pyralis) (P08659 whole entry, looked up): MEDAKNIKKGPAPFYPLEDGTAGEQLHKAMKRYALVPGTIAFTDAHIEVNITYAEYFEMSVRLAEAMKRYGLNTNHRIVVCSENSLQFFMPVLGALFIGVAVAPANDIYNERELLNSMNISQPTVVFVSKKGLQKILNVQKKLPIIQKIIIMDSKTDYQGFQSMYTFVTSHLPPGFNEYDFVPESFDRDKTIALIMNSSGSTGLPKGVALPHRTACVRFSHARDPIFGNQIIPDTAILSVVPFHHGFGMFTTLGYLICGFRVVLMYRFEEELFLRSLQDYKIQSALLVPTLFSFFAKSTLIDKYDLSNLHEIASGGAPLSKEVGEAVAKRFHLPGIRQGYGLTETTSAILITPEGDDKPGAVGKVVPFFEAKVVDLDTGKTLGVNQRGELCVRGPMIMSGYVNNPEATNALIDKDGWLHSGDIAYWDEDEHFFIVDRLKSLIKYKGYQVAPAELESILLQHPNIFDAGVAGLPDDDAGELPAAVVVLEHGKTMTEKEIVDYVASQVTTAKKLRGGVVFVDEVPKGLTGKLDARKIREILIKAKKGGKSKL

CCC(C(=O)OCCN1CCOC(c2ccccc2)C1C)c1ccccc1 (configuration not stated)
inactive: Potency [1] | outcome [2] | outcome [3] | Potency [4] | Potency [5] | outcome [6] | outcome [7] | Potency [8] | Potency [9] | outcome [10] | outcome [11] | outcome [12] | outcome [13]

O=S(=O)(O)c1ccc2c(N=Nc3ccc(S(=O)(=O)O)c4ccccc34)c(O)c(S(=O)(=O)O)cc2c1
inactive: activation [1] 0.333% [at 6.98 µM] | activity change, negative = cytotoxicity [2] -2.67% [at 8.39 µM] | activity, negative = inhibition [3] 111% [at 8.39 µM] | activation [4] -2.37% [at 8.36 µM] | viability change, negative = cytotoxic [14] -6.16% [at 8.39 µM] | activity change, negative = inhibition [5] -3.96% [at 10.5 µM] | viability change, negative = cytotoxic [6] -7.02% [at 8.39 µM] | activity change, negative = cytotoxicity [7] -18.2% [at 8.39 µM] | activity, negative = inhibition [8] -7.08% [at 8.39 µM] | activation [9] 0.066% [at 8.39 µM] | viability change, negative = cytotoxic [10] -10.3% [at 8.39 µM] | activation [15] 3.55% [at 8.39 µM] | activity change, negative = cytotoxicity [12] -2.23% [at 6.97 µM] | activity change, negative = cytotoxicity [16] -5.59% [at 14 µM]

CN1CCOC(c2ccccc2)c2ccccc2C1 (configuration not stated)
inactive: Potency [1] | outcome [2] | outcome [3] | Potency [4] | Potency [5] | outcome [6] | outcome [7] | Potency [9] | outcome [10] | outcome [15] | outcome [12] | outcome [17]

CC(C)C1OCCN1CCOC(=O)NCCCCCCNC(=O)OCCN1CCOC1C(C)C (configuration not stated)
inactive: Potency [1] | outcome [2] | outcome [3] | Potency [4] | outcome [14] | Potency [5] | outcome [6] | outcome [7] | Potency [8] | Potency [9] | outcome [10] | outcome [15] | outcome [12] | outcome [17] | outcome [16]

NCc1ccc(S(N)(=O)=O)cc1
inactive: Potency [1] | outcome [2] | outcome [3] | Potency [4] | outcome [14] | Potency [5] | outcome [6] | outcome [7] | Potency [8] | Potency [9] | outcome [10] | outcome [15] | outcome [12] | outcome [17] | outcome [16]

O=C1c2ccccc2C(=O)c2cc(Cl)ccc21
inactive: activation [1] 2.02% [at 6.98 µM] | activity change, negative = cytotoxicity [2] 3.77% [at 8.39 µM] | activity, negative = inhibition [3] 30% [at 8.39 µM] | activation [4] 2.57% [at 8.36 µM] | viability change, negative = cytotoxic [14] 1.32% [at 8.39 µM] | activity change, negative = inhibition [5] 0.579% [at 10.5 µM] | viability change, negative = cytotoxic [6] -1.2% [at 8.39 µM] | activity change, negative = cytotoxicity [7] 2.26% [at 8.39 µM] | activation [9] 8.38% [at 8.39 µM] | viability change, negative = cytotoxic [10] 5.77% [at 8.39 µM] | activation [15] -6.72% [at 8.39 µM] | activity change, negative = cytotoxicity [12] 10.7% [at 6.97 µM] | activation [13] -0.0803% [at 7.01 µM] | activity change, negative = cytotoxicity [16] 4.41% [at 14 µM]

CCCCCCCCCCCCCCCCCCOCCO
inactive: activation [1] 5.49% [at 15.8 µM] | activity change, negative = cytotoxicity [2] -1.36% [at 19 µM] | activity, negative = inhibition [3] -13.7% [at 19 µM] | Potency [4] | viability change, negative = cytotoxic [6] -7.83% [at 19 µM] | activity change, negative = cytotoxicity [7] 0.177% [at 19 µM] | activity, negative = inhibition [8] -10.5% [at 19 µM] | activation [9] -0.275% [at 19 µM] | viability change, negative = cytotoxic [10] -0.639% [at 19 µM] | activation [15] -2.81% [at 19 µM] | activity change, negative = cytotoxicity [12] 16.8% [at 15.8 µM] | activation (H2AX phosphorylation) [17] -3.63% [at 31.6 µM] | activation [13] 0.444% [at 15.8 µM] | activity change, negative = cytotoxicity [16] -6.52% [at 31.6 µM]

CC(=O)N[C@@H](CO)C(=O)N[C@@H](CC(=O)O)C(=O)N[C@@H](CCCCN)C(=O)N1CCC[C@H]1C(=O)O (Ac-SDKP-OH)
inactive: Potency [1] | outcome [2] | outcome [3] | Potency [4] | outcome [14] | Potency [5] | outcome [6] | outcome [7] | Potency [8] | Potency [9] | outcome [10] | outcome [12] | outcome [17] | outcome [13] | outcome [16]

OC[C@@H](O)C(O)[C@@H](O)CO (some centres not stated)
active: Potency [1] 1.57 µM
inactive: outcome [2] | outcome [3] | Potency [4] | outcome [14] | Potency [5] | outcome [6] | outcome [7] | Potency [9] | outcome [10] | outcome [18] | outcome [11] | outcome [12] | outcome [13] | Potency [19]
